An excerpt weighted towards active compounds, which were near 8.1% of everything screened.
KB-3-1 tox – KB-3-1 parental cell cytotoxicity; KB-3-1 viability, CellTiter-Glo ATP luminescence, 72 h; Potency, µM (highest dose often 46.1 µM), usual class: cytotoxic; actives 1.4% (n = 400,000); also: nearly all actives have a fitted effect of over 60% in size
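Parental KB-3-1 viability, qHTS format: 72 h compound exposure, 37 °C; CellTiter-Glo; media-only wells and DMSO plates as controls; concentration-effect fits on corrected data.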
KB-V1 cytotox – KB-V1 MDR subline cytotoxicity. KB-V1 MDR cells viability, CellTiter-Glo, 72 h. Potency, µM (series often up to 46.1 µM), hits mostly cytotoxic. actives 3.4% (n = 400,000); also: nearly all actives have a fitted effect of over 60% in size
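Following 72 h at 37 degrees C with compound, KB-V1 cell viability was read by CellTiter-Glo luminescence, medium being phenol-red-free DMEM plus 10% FBS; concentration-response parameters came from normalized, curve-fitted qHTS data.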
MCF10A rerep – DNA re-replication induction in MCF 10a cells; MCF 10A DNA re-replication, Hoechst nuclear intensity, 48 h; Potency, µM (top dose mostly 46.1 µM), most hits filed as activators; actives 2.9% (n = 350,000); AID 624296; also: nearly all actives have a fitted effect of over 50% in size
SW480 rereplic – inducers of DNA re-replication in SW480 colon cancer cells. SW480 DNA re-replication, Hoechst DNA content imaging, 48 h. Potency, µM (highest dose often 46.1 µM), actives largely listed as activators. actives 1.8% (n = 340,000); also: nearly all actives have a fitted effect of over 55% in size
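DNA re-replication was detected as more nuclei of elevated Hoechst intensity after 48 hr exposure to compound (23 nL pinned per well of 250 cells).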
ELG1 DNA repair – inhibitors of ELG1-dependent DNA repair in HEK293T cells; actives 2.3% (n = 330,000); Potency, µM (top dose mostly 46.1 µM), hits mostly inhibitors; HEK293T ELG1-luciferase reporter, luminescence, 16 h; DNA damage induced by 5-fluorouridine; AID 504467; also: nearly all actives have a fitted effect of over 55% in size
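Overnight (16 hr) co-exposure of 2,000 cells/well to 5-fluorouridine and compound at 37 °C preceded detection. Luciferase was quantified via ONE-Glo luminescence; loss of signal denotes inhibition.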
Large screens that a line does not name were inactive. Calls follow the shape of the dose curve; as a rule, active = well fitted curve in the direction sought with a large enough effect; inconclusive = small, poorly fitted or top-dose-only effect, or another doubt; inactive = no such curve, though single readings can be large; an effect the other way counts as inactive or inconclusive.

COc1ccc(OC)c(Nc2cc(C)nc3ccccc23)c1	KB-3-1 tox inconclusive, KB-V1 cytotox 18µM, MCF10A rerep inconclusive, ELG1 DNA repair 21µM
COCCCn1c(=O)c2sccc2n2c(CCCC(=O)NCc3ccccc3OC)nnc12	KB-3-1 tox inconclusive
CC1CCN(S(=O)(=O)c2ccc(C(=O)Nc3nnc(C4CC4)o3)cc2)CC1	KB-3-1 tox inconclusive, MCF10A rerep inconclusive, SW480 rereplic 13µM
Cc1cc(C)c2c(c1)/C(=N/NC(=O)c1ccc(O)cc1)CCC2	none
COc1ccc(NC(=O)c2c(C)nn(Cc3ccccc3)c2Cl)cc1S(=O)(=O)N1CCOCC1	MCF10A rerep 2.1µM, ELG1 DNA repair inconclusive
Clc1ccc(-c2nnc3c4ccccc4nc(N4CCOCC4)n23)cc1Cl	KB-V1 cytotox 2.6µM, MCF10A rerep inconclusive
Cc1ncsc1C(=O)Nc1nc2c(s1)CCCC2	KB-3-1 tox 16µM, KB-V1 cytotox 13µM, SW480 rereplic inconclusive, ELG1 DNA repair inconclusive
Cc1ccccc1OCc1nc2ccccc2c(=O)n1/N=C/c1c[nH]c2ccccc12	MCF10A rerep 16.4µM, SW480 rereplic inconclusive, ELG1 DNA repair inconclusive
Cc1ccc2sc(-c3ccc(NC(=O)/C=C\C(=O)O)cc3)nc2c1	MCF10A rerep 23µM, SW480 rereplic inconclusive, ELG1 DNA repair inconclusive
COC(=O)C(CCCCN1C(=O)C2C3C=CC(C3)C2C1=O)N1C(=O)C2C3C=CC(C3)C2C1=O (stereo unspecified)	none
O=C(Nc1nnc(-c2cccnc2)o1)c1cccc([N+](=O)[O-])c1	ELG1 DNA repair 18.3µM (no result: KB-3-1 tox, KB-V1 cytotox, MCF10A rerep, SW480 rereplic)
c1ccc2c(SCc3cn4cccnc4n3)ncnc2c1	none
CCNC(=O)NC(=O)C(C)OC(=O)c1oc2ccccc2c1CSC1CCCCC1 (stereo unspecified)	KB-V1 cytotox 13µM
CC(=O)c1cccc(NC(=O)COc2ccccc2)c1	ELG1 DNA repair inconclusive
C[C@H](Cc1ccc(O)c(O)c1)[C@@H](C)Cc1ccc(O)c(O)c1	none (no result: MCF10A rerep, SW480 rereplic, ELG1 DNA repair)
CCOC(=O)N1CCN(c2nc3ccccc3nc2C(C#N)S(=O)(=O)c2ccc(C)cc2)CC1 (stereo unspecified)	KB-V1 cytotox 3.7µM
COc1ccc2nc(NC(=O)c3ccc(NC(=O)C4CCCO4)cc3)sc2c1 (stereo unspecified)	KB-3-1 tox 7.3µM, MCF10A rerep 21µM, SW480 rereplic inconclusive, ELG1 DNA repair inconclusive
CCn1c(=O)cc(SCC(=O)Nc2ccc(C)c(F)c2)c2ccccc21	none (no result: MCF10A rerep, SW480 rereplic, ELG1 DNA repair)
COc1ccc(CCNc2c3ccccc3nc3ccccc23)cc1OC	KB-3-1 tox inconclusive, KB-V1 cytotox inconclusive, MCF10A rerep 6.5µM, SW480 rereplic 0.92µM, ELG1 DNA repair inconclusive
O=C(Nc1cccc(C(F)(F)F)c1)c1cc(-c2ccco2)on1	none
CN(/N=C/c1c[nH]c2ccccc12)c1cnn(-c2ccc(F)c(Cl)c2)c(=O)c1Cl	MCF10A rerep inconclusive
O=C(CSCc1ccc(F)cc1)NC1CCCC1	ELG1 DNA repair inconclusive
O=C(CN1CCC(C(O)(c2ccccc2)c2ccccc2)CC1)Nc1cc(Cl)ccc1Cl	KB-V1 cytotox 18.4µM, SW480 rereplic inconclusive
COC(=O)c1ccccc1NC(=O)c1cc(C)no1	none
Cc1nc(CS(=O)(=O)c2ccccc2)cc(N2CCOCC2)n1	MCF10A rerep inconclusive, SW480 rereplic inconclusive, ELG1 DNA repair inconclusive
Cc1ccc(C(=O)N2C(CC(=O)Nc3ccc(Cl)cc3)C(=O)NC3CCCCC32)cc1 (stereo unspecified)	KB-3-1 tox inconclusive, KB-V1 cytotox inconclusive, SW480 rereplic 23µM
COc1ccccc1-c1c(C)nn2c(N3CCC(C(N)=O)CC3)cc(C)nc12	KB-3-1 tox inconclusive
CCOc1ccc2c(c1)C(=NNC(=O)c1ccccn1)c1cc(OCC)ccc1-2	none (no result: ELG1 DNA repair)
COc1ccccc1NC(=O)CSc1nc2n[nH]c(C)c2c(=N)n1-c1ccccc1Cl	KB-3-1 tox inconclusive, KB-V1 cytotox 16µM, MCF10A rerep inconclusive, ELG1 DNA repair inconclusive
CN(C)/N=C/C=C1\CCC/C(=C/c2cccs2)C1=O	KB-V1 cytotox inconclusive, MCF10A rerep 23.1µM, SW480 rereplic inconclusive, ELG1 DNA repair inconclusive
C#C[C@]1(O)CC[C@H]2[C@@H]3CCC4=CCCC[C@@H]4[C@H]3C(=C)C[C@@]21CC	MCF10A rerep 13µM (no result: KB-3-1 tox, KB-V1 cytotox, ELG1 DNA repair)
COc1cc(NC(=O)c2noc3c2CC(C(C)(C)C)CC3)cc(OC)c1OC (stereo unspecified)	KB-V1 cytotox 16µM (no result: MCF10A rerep, SW480 rereplic, ELG1 DNA repair)
O=[N+]([O-])c1cc(S(=O)(=O)Nc2ccc(Cl)cc2)ccc1N/N=C/c1ccncc1	MCF10A rerep 4.1µM
COC(=O)c1sc2nc(N3CCCCC3)c3c(c2c1N)CCCC3	MCF10A rerep 7.08µM
CC1(C)CC(C(CC(=O)O)c2ccccc2)CCO1 (stereo unspecified)	none
CC(SCc1ccccc1)C(=O)Nc1ccc(F)cc1 (stereo unspecified)	KB-V1 cytotox inconclusive
COc1cccc(N2CCN(c3ncnc4c3[nH]c3ccccc34)CC2C)c1 (stereo unspecified)	ELG1 DNA repair 4.6µM (no result: KB-3-1 tox, KB-V1 cytotox, MCF10A rerep, SW480 rereplic)
CCN(Cc1ccccc1)C(=O)C1CCN(Cc2ccc(OC)c(OC)c2OC)CC1	KB-V1 cytotox 8.2µM
COc1ccccc1CNS(=O)(=O)c1cc(C(=O)N(C)Cc2cccnc2)c(Cl)cc1Cl	KB-3-1 tox inconclusive, KB-V1 cytotox 5.2µM (no result: ELG1 DNA repair)
Nc1c(-c2ccccc2)c(CSc2nc3ccccc3[nH]2)nn1-c1ccc(Cl)cc1	KB-3-1 tox inconclusive, ELG1 DNA repair 6.5µM
CC(C(=O)Nc1ccccc1-c1ccccc1)N1CCN(C(=O)c2ccccc2)CC1 (stereo unspecified)	none
C=CCOc1cccc(/C=C2\C(=O)N(Cc3ccc(C)cc3)C(C)=C2C(=O)OC)c1	KB-3-1 tox inconclusive, MCF10A rerep 16µM, SW480 rereplic inconclusive, ELG1 DNA repair inconclusive
Cc1cc(N2C(=O)C(O)=C(C(=O)c3cc4ccccc4o3)C2c2ccc(OC(C)C)cc2)no1 (stereo unspecified)	KB-3-1 tox inconclusive, MCF10A rerep inconclusive
CCCc1nn2c(=O)cc(CSCC(=O)Nc3ccc(F)cc3)nc2s1	none
COCCOC(=O)c1c(C)oc2ccc(NS(=O)(=O)c3ccc(F)cc3)cc12	KB-V1 cytotox 5.2µM, ELG1 DNA repair inconclusive
COc1cc(CCC(=O)Nc2nnc(C)s2)cc(OC)c1OC	KB-3-1 tox inconclusive, KB-V1 cytotox inconclusive, MCF10A rerep 10µM, SW480 rereplic 6.5µM
COc1ccc(OC)c(S(=O)(=O)NC2CC(=O)N(c3cccc(F)c3)C2)c1 (stereo unspecified)	SW480 rereplic 6.5µM, ELG1 DNA repair inconclusive
CCOc1ccc(-c2nc(C#N)c(NCCCOC)o2)cc1	none (no result: MCF10A rerep, SW480 rereplic, ELG1 DNA repair)
O=C(CSC1=Nc2ccccc2C2CC=NN12)Nc1ccc(F)c(F)c1F (stereo unspecified)	MCF10A rerep 21µM
Cc1csc(NC(=O)CCCC(=O)c2ccccc2)n1	none
O=C(Nc1ccc(-n2nncc2-c2ccco2)cc1)c1cccc(F)c1	KB-V1 cytotox 16µM, MCF10A rerep inconclusive, ELG1 DNA repair inconclusive
Cc1nc(-c2ccccc2)cc(=O)[nH]1	none

Assay outcomes as filed in PubChem BioAssay.
